Only a selection was taken, and hits are over-represented in it overall.
Dicer processing: blocks human Dicer maturation of pre-miR-21. Q9UPY3. cat-ELCCA pre-miR-21 Dicer processing, chemiluminescence; hits give high values. z-score at 25 µM. 47,000 compounds, 6% hits. AID 1347074; in the data active means z-score above about 3, passing the limit was not always enough;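 further: plate controls were vehicle for no effect and no enzyme for full effect; higher signal means more uncleaved substrate so more Dicer inhibition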
Target sequence (Q9UPY3 whole entry, looked up): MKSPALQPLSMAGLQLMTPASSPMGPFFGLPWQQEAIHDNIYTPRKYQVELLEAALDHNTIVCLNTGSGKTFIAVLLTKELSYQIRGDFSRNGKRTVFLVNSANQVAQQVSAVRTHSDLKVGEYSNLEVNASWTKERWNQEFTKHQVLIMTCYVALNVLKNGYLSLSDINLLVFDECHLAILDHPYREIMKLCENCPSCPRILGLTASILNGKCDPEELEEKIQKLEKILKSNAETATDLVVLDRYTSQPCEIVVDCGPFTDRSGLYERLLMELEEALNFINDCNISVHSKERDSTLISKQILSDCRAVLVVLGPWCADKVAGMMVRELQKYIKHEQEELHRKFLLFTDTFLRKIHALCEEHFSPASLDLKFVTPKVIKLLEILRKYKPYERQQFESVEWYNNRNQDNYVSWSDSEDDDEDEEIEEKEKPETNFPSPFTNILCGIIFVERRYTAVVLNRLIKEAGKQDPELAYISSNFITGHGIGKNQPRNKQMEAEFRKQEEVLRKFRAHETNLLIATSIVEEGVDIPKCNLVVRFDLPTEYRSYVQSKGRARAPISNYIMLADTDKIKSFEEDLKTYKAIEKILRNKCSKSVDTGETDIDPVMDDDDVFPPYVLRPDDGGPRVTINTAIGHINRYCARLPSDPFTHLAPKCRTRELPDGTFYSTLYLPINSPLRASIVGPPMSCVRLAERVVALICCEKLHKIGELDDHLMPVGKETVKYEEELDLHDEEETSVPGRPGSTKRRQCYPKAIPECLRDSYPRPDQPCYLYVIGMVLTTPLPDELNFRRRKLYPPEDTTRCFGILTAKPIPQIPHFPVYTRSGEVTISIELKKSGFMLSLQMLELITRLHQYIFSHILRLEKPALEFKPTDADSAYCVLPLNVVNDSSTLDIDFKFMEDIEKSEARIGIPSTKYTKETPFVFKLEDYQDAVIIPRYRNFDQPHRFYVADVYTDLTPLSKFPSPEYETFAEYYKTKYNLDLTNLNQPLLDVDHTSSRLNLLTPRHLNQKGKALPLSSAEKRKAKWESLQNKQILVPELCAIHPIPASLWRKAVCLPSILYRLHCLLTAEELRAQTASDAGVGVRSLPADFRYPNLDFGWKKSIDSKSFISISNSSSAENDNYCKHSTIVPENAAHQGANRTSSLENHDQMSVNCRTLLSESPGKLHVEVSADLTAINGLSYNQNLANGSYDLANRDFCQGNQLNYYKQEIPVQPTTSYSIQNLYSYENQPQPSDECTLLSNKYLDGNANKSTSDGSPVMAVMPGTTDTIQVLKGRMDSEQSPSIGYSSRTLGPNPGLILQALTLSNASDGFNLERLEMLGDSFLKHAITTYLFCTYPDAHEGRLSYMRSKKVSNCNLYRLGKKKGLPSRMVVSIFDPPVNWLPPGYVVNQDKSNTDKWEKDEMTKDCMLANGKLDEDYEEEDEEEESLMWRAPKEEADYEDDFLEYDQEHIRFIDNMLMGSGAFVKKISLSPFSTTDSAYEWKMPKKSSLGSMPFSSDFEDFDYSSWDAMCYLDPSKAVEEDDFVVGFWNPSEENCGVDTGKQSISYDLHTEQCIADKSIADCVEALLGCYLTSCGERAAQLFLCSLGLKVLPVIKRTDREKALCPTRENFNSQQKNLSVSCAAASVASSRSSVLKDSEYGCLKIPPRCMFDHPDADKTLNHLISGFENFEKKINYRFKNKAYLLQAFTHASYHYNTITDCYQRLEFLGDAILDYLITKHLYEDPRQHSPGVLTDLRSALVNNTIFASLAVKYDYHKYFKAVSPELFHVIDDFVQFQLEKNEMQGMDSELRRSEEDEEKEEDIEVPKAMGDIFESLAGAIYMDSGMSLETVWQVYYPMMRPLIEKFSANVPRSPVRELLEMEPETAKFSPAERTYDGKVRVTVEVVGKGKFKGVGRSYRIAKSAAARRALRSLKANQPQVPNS
Starred values were filed as active, the others as inactive.

`Clc1ccc(/C=N/Nc2nc(-c3cc(-c4ccccc4)no3)cs2)cc1` gave Dicer processing -2.3.
Screening Cc1ccc(/C=C2\NC(=S)NC2=O)cc1 returned Dicer processing 4.7*.
For Cc1ccc(-c2cc3ncc(C(=O)c4cc(C)ccc4O)cn3n2)cc1 the results were Dicer processing -0.53.
For Cc1cc(C)cc(NC(=O)C2Sc3nnc(C)n3NC2c2ccc(Cl)cc2)c1 (configuration not stated) the results were Dicer processing -0.77.
Screening O=C1CC(C(=O)Nc2cccc(Cl)c2)n2c(nc3ccccc32)N1 (configuration not stated) returned Dicer processing 1.3.
For O=C(O)CCC(=O)c1ccc(Cl)cc1 the results were Dicer processing -0.17.
CCn1c(C)[n+](CC)c2ccc(C(=O)N(C)C)cc21 was read as Dicer processing -0.42.
`O=C(Nc1ccc(O)cc1)c1cc2n(n1)C(C(F)(F)F)CC(c1ccco1)N2` (configuration not stated) gave Dicer processing 1.2.
Screening Fc1cccc(Cl)c1CSc1nnc(-c2cn3cc(C(F)(F)F)cc(Cl)c3n2)o1 returned Dicer processing -0.51.
O=C1c2c(O)ccc(O)c2C(=O)c2c(NCCNCCO)ccc(NCCNCCO)c21 was read as Dicer processing 21*.
`CC(C)(C)NC(=O)CSc1nc2ccccc2[nH]1` gave Dicer processing 4.9*.
`c1ccc(-c2nnc(-c3ccccc3)o2)cc1` gave Dicer processing 1.1.
O=c1oc2ccccc2nc1/C=C(\O)c1ccc([N+](=O)[O-])cc1 was read as Dicer processing -0.39.
`C\C(=N/N=C(\N=C\N(C)C)SCc1ccc(Cl)cc1Cl)c1ccc(C)nc1` gave Dicer processing -3.7.
For CC(C)(C)c1ccc(-c2cc(NS(=O)(=O)c3ccc(Cl)cc3)n[nH]2)cc1 the results were Dicer processing -7.5.
CN1CCN(C(=O)CN(c2ccccc2)S(=O)(=O)N(C)C)CC1 was read as Dicer processing 1.
CCc1cc2c(cc1C(=O)CC1(O)C(=O)Nc3ccc(Br)cc31)C(C)(C)CCC2(C)C (configuration not stated) was read as Dicer processing 2.2.
Cc1ccccc1OCc1nc(C#N)c(NCCN(C)C)o1 was read as Dicer processing 2.
Cc1[nH]c2ccc(Cl)cc2c(=O)c1CN1CCN(C)CC1 was read as Dicer processing 1.
Screening CC1=CC(C)(C)N(C(=O)NC2CCCCC2)c2cc(C)ccc21 returned Dicer processing -0.28.
For Cn1c(=O)c2c(nc(NCCc3ccccc3)n2Cc2ccccc2F)n(C)c1=O the results were Dicer processing -0.97.
For c1coc(CNc2nc3ccccc3n2CCN2CCOCC2)c1 the results were Dicer processing 5.1*.
Screening CC(Oc1ccccc1F)C(=O)Nc1nc2ccc(S(C)(=O)=O)cc2s1 (configuration not stated) returned Dicer processing -0.69.
`COC(=O)c1c(N)sc2c1CCN(C)C2` gave Dicer processing -0.3.
`Cc1onc(-c2c(Cl)cccc2Cl)c1C(=O)Oc1ccc(Cl)c(Cl)c1` gave Dicer processing 0.78.
Cc1nc(SCC(=O)c2ccc(O)c(O)c2)n[nH]1 was read as Dicer processing 0.45.
CCCc1cnc(N2CCCN(C(=S)Nc3ccc(C)cc3)CC2)nc1 was read as Dicer processing -0.74.
For CCCCN1C(=O)C2(/C(=C(/O)c3ccc(C)cc3)C(=O)C(=O)N2CCCOC)c2ccccc21 (configuration not stated) the results were Dicer processing 5.1*.
For O=c1[nH]c2ccccc2c(O)c1-c1ccccc1 the results were Dicer processing 0.27.
For CC(=O)c1cc2cc(Cl)cc(Cl)c2o1 the results were Dicer processing 1.
`CC1(C)CC(=O)C2=C(C1)Nc1ccccc1NC2c1ccc(O)c(O)c1` (configuration not stated) gave Dicer processing 4.7.
Screening COc1ccc(S(=O)(=O)Nc2nnc(C(C)C)s2)cc1 returned Dicer processing 0.14.
`CC(C)(C)/C(O)=C/c1nc2cc([N+](=O)[O-])ccc2[nH]c1=O` gave Dicer processing 0.03.
`COc1cc(-c2ncnn2-c2sc3c(c2C#N)CCCCC3)ccc1O` gave Dicer processing -3.5.
For CC1=C(C(=O)OCC(C)C)C(c2cccc(F)c2)C2=C(CC(c3cccs3)CC2=O)N1 (configuration not stated) the results were Dicer processing 0.24.
For O=C(O)C1C2C=CC(C2)C1C(=O)NCc1ccccn1 (configuration not stated) the results were Dicer processing -1.3.
For CC(C)(C)OC(=O)C1C(=O)CC(C)(O)C(C(=O)OC(C)(C)C)C1c1ccc(F)cc1 (configuration not stated) the results were Dicer processing -1.5.
Cc1c(C(=O)O)c2cc(NS(=O)(=O)c3cccs3)ccc2n1S(=O)(=O)c1cccs1 was read as Dicer processing 7.5*.
`COC(=O)c1sccc1Oc1ccc(C(F)(F)F)cc1NC(=O)c1cnn(-c2ccc([N+](=O)[O-])cc2)c1C(F)(F)F` gave Dicer processing 4*.
O=C1c2oc3ccc(F)cc3c(=O)c2C(c2ccc(O)cc2)N1Cc1ccc2c(c1)OCO2 (configuration not stated) was read as Dicer processing 2.3.
For CNC(=S)NNC(=O)c1ccc2ncccc2c1 the results were Dicer processing -0.02.
COc1ccccc1N1CCN(C(=O)C(C)Nc2ccccn2)CC1 (configuration not stated) was read as Dicer processing -0.48.
Screening O=C(NCc1sccc1COc1ccc(Cl)cc1)Nc1ccccc1F returned Dicer processing 4.5*.
For O=C(O)CSc1ccc(C(F)(F)F)cn1 the results were Dicer processing -0.62.
CC(C)(C)NC(=S)Nc1cccc(Cl)c1Cl was read as Dicer processing -0.55.
Screening O=C(NC(=O)c1c(Cl)cccc1Cl)Oc1ccc(C(F)(F)F)cc1 returned Dicer processing -0.94.
Screening COc1cccc(C2Nc3c(C)cc(C)cc3-c3cc(C)nn32)c1O (configuration not stated) returned Dicer processing 0.17.
Screening COc1ccc(/C=N/Nc2ncnc3cc(C(C)(C)C)sc23)cc1 returned Dicer processing 1.8.
Screening OCCNCC(O)Cn1c2ccccc2c2ccccc21 (configuration not stated) returned Dicer processing 4.5*.
`Cc1ccc(-c2cn3cc(Cl)ccc3n2)cc1` gave Dicer processing 0.81.
For CC(C)NC(=O)NNC(=O)c1csc(-c2cccnc2)n1 the results were Dicer processing -1.1.
COC(=O)c1ccccc1NC1SC(=O)N(c2ccccc2)C1=O (configuration not stated) was read as Dicer processing 0.52.
Screening Cn1c(=O)n(C)c2cc(S(=O)(=O)N3CCCC3)ccc21 returned Dicer processing 3.5*.
Screening CC1=C(C(=O)Nc2ccc(F)cc2F)C(c2ccc3c(c2)OCO3)C2=C(CC(C)(C)CC2=O)N1 (configuration not stated) returned Dicer processing 3.1*.
For CSc1nc(C=Nc2cccc(Cl)c2)c(O)n1Cc1cccc(Cl)c1 the results were Dicer processing 1.6.
CC(=O)N1N=C(c2ccc(C)cc2)OC1c1cccnc1 (configuration not stated) was read as Dicer processing 0.44.
For Clc1cccc(CSc2nnc3c(n2)[nH]c2ccccc23)c1 the results were Dicer processing 0.46.
O=C(Nc1ccc(F)cc1F)c1cccs1 was read as Dicer processing 6.4*.
CCOC(=O)c1c(CS(=O)(=O)c2ccccc2)n(C)c2cc(Br)c(O)cc12 was read as Dicer processing 1.4.
